From PubChem BioAssay (NCI)
The panel holds about 83,000 compounds, 20% with a hit somewhere; the sample as a whole holds those more often.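 The endpoint reported here, percent growth, reads 100 for growth as untreated, 0 for no net growth and -100 for all cells dead.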 Active and inactive are the calls of the source. The calls were made as follows: active = growth percent below 10; inactive = the rest.

Test system: SF-268 CNS
Assay: NCI-60 one-dose screen, 48 h (100 = growth as untreated, 0 = no growth, -100 = all killed)
Settings: 10 µM unless noted

Compound	growth
COc1cc2oc(-c3cccc(NC(=O)c4cc(N)ccc4Cl)c3)cc(=O)c2c(OC)c1OC	98.2% (inactive)
CC(C)(C)n1cc(-c2ccnc(NCCCNS(=O)(=O)c3cccc(F)c3)n2)c(-c2ccc(Cl)c(O)c2)n1	95.9% (inactive)
COc1cccc2cc(-c3cc4ccccc4[nH]3)/c(=N\NC(=O)c3ccc(Cl)cc3)oc12	32.9% (inactive)
Nc1nc(Nc2ccccc2SSc2ccccc2Nc2nc(N)nc(-c3ccc4ccccc4c3)n2)nc(-c2ccc3ccccc3c2)n1	74.9% (inactive)
O=C(CN1CCN(c2cc(=O)n(-c3ccccc3)c3ccccc23)CC1)Nc1nc(-c2ccccc2)cs1	79.2% (inactive)
CC(Nc1c(C#N)cnc2ccc(-c3cnc(N)nc3)cc12)c1ccccc1 (stereo not drawn)	13.4% (inactive)
CC(=O)Nc1cccc(Nc2nc(N[C@H](C)c3ccccc3)c3ccccc3n2)c1	62.9% (inactive)
CNC1CCc2c(sc(NC(=O)c3ccc(C(C)(C)C)cc3)c2C(N)=O)C1 (stereo not drawn)	79% (inactive)
COc1cc(OC)cc(C(=O)Nc2cccc(C#Cc3cccc4[nH]nc(N)c34)c2)c1	33% (inactive)
COc1c(N2CC3CCCNC3C2)c(F)cc2c(=O)c(C(=O)N/N=C/c3ccccc3)cn(C3CC3)c12 (stereo not drawn)	85.2% (inactive)
COc1ccccc1-n1cc(C#N)c(N)c1C(=O)c1ccc(Br)cc1	89% (inactive)
Nc1nc(-c2cccc([N+](=O)[O-])c2)c(N=Nc2ccccc2)s1	66.4% (inactive)
COc1ccc(-c2nc3ccc(-c4nnc(SCC(=O)Nc5ccc(C(=O)/C=C/c6ccc(Cl)cc6)cc5)o4)cc3[nH]2)cc1	94.9% (inactive)
